Only some compounds are listed: those with a hit (about 2.3% of all), similar ones and a draw of the others.
Mcl1 Bid PPI: Mcl-1/Bid interaction inhibition; AID 1021; actives 0.97% (n = 220,000); TR-FRET Mcl-1/Bid-Dy647 peptide binding, 1536-well; inhibition, % at 21.7 µM;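 active = compounds that cut the binding signal by more than half at the single screening dose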;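 note: His-tagged Mcl-1 with europium anti-His antibody binding Bid BH3 peptide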
Target sequence (Q07820 whole entry, looked up): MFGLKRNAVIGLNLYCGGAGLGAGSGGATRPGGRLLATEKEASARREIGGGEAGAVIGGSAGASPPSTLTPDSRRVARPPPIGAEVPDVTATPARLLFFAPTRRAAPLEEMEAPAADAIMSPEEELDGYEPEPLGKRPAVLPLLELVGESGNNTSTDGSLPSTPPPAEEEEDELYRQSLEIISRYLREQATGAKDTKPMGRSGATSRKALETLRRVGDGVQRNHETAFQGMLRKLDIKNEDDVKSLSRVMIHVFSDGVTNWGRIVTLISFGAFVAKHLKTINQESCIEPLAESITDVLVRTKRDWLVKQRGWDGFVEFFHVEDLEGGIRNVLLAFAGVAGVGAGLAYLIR
BCLXL inh: blocks human Bcl-xL binding to Bim BH3 peptide; Q07817; GST-Bcl-xL / FITC-Bim BH3 peptide fluorescence polarization; inhibition, % at 10.9 µM; actives 0.7% (n = 320,000);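 active = inhibition above the mean of all tested compounds plus 3 SD, cutoff set per campaign, cut at about 30% in these data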;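 note: inhibitors lower millipolarization by displacing the labeled peptide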
Mcl-1 Bim block: disrupts Bim peptide binding to human Mcl-1. Q07820. Bead-based flow cytometry, Bim peptide-Mcl-1 binding. inhibition, % at 10 µM. actives 0.1% (n = 190,000). AID 1009; in the data active = inhibition above about 40%
Mcl1 Noxa PPI: Mcl-1/Noxa interaction inhibition. Q07820. TR-FRET Mcl-1/Noxa peptide binding, 2 h. inhibition, % at 21.7 µM. actives 1.5% (n = 220,000). AID 1022;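 active = compounds that cut the protein-peptide binding signal by more than 50% relative to plate controls in a single-dose test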;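 note: His-tagged Mcl-1 with rhodamine Noxa BH3 peptide and terbium anti-His antibody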
GLD-1 RNA inh: GLD-1-TGE RNA interaction inhibition (C. elegans). Q17339. purified GLD-1 + fluorescein TGE RNA, fluorescence polarization. actives 0.44% (n = 320,000). inhibition, % at 5.96 µM;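 active = percent inhibition above a per-plate cutoff, the plate mean of test compounds plus 3 SD, cut at about 30% in these data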
Target sequence (Q17339 whole entry, looked up): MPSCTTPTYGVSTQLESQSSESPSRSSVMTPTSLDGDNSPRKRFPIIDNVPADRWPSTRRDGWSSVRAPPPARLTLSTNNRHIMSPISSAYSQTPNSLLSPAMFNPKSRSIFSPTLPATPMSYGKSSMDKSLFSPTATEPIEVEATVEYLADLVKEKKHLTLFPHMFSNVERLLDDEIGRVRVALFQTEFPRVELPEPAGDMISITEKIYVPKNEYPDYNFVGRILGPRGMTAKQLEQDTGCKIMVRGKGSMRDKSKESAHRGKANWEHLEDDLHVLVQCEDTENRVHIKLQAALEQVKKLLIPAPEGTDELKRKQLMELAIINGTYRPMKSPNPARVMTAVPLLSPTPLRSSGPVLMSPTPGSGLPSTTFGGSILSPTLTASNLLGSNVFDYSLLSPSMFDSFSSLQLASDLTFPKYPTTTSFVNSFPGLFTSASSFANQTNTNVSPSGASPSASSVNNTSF
MCL1 BIM primary: inhibitors of human MCL1 binding to BIM-BH3 peptide. GST-MCL1 / FITC-Bim-BH3 fluorescence polarization. Q07820. inhibition, % at 10.9 µM. actives 0.68% (n = 320,000);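 active = inhibition above the mean inhibition of all tested compounds plus 3 SD, set per campaign, cut at about 40% in these data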;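 note: higher means more loss of mP so more displacement of Bim peptide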
Each line names hits and unclear results; the compound was inactive in the other large screens.

COc1ccc(-c2nn(CCC(=O)O)cc2/C=C2\SC(N)=NC2=O)cc1OC	Mcl1 Noxa PPI 89.6
Nc1nonc1-n1nnc(C(=O)N/N=C/c2cccc(Cl)c2)c1-c1cccs1	none (no result: Mcl1 Bid PPI, Mcl-1 Bim block, Mcl1 Noxa PPI)
COc1ccc(C(c2c(O)cc(C)oc2=O)c2c(O)cc(C)oc2=O)cc1	Mcl1 Noxa PPI 76
COc1ccc(NC(=O)c2cc(-c3cc(OC)c(OC)c(OC)c3)nc3ccccc23)cc1OC	none (no result: Mcl1 Bid PPI, Mcl-1 Bim block, Mcl1 Noxa PPI)
CC1CCCCN1CCNC(=O)C1CCCN(c2ncnc3c2nc2n3CCCCC2)C1 (centres undefined)	BCLXL inh 39 (no result: Mcl1 Bid PPI, Mcl-1 Bim block, Mcl1 Noxa PPI)
Cc1cc(N=Nc2ccc(C)c(N=Nc3cc(C)c(N)cc3N)c2)c(N)cc1N	Mcl1 Noxa PPI 60 (no result: Mcl-1 Bim block)
CCOC(=O)Cc1csc(-n2sc3ccccc3c2=O)n1	Mcl1 Noxa PPI 68
CCN(CC)C(=O)C1CCCN(Cc2cccc(F)c2)C1 (centres undefined)	Mcl1 Bid PPI 64
O=C(COC(=O)CCS(=O)(=O)c1ccc(Cl)cc1)Nc1ncc(Cl)cc1Cl	Mcl1 Bid PPI 93
CC(C)N1C(=O)/C(=C\c2nc3ccccc3c(=O)n2-c2ccccc2)c2ccccc21	none
CC(C)c1nc2sc3c(=O)[nH]c(=S)[nH]c3c2c2c1CCC2	Mcl1 Noxa PPI 81 (no result: BCLXL inh, GLD-1 RNA inh, MCL1 BIM primary)
Cc1ccc(C)c(OCc2cc(C(=O)NC(c3ccccn3)C(F)(F)F)no2)c1 (centres undefined)	none (no result: Mcl1 Bid PPI, Mcl-1 Bim block, Mcl1 Noxa PPI)
N#CCCn1cc(/C=N/NC(N)=S)c(-c2ccc(-c3ccccc3)cc2)n1	none
CCc1ccc(N2CC(C(=O)NNC(=O)c3ccc(F)cc3)CC2=O)cc1 (centres undefined)	none (no result: Mcl1 Bid PPI, Mcl-1 Bim block, Mcl1 Noxa PPI)
Cc1ccc(-c2nc(Nc3ccc(O)cc3)c3ccccc3n2)cc1	none (no result: Mcl1 Bid PPI, Mcl-1 Bim block, Mcl1 Noxa PPI)
O=C(O)CCc1ccc(-c2ccc(Br)cc2)n1Cc1ccco1	Mcl1 Noxa PPI 51.5
CC(NCc1ccc([N+](=O)[O-])cc1)C1COc2ccccc2O1 (centres undefined)	none (no result: Mcl1 Bid PPI, Mcl-1 Bim block, Mcl1 Noxa PPI)
COc1ccc(N/C=C2\CCOC2=O)cc1	none
Cc1ccc(C)c(Nc2nc(-c3ccncc3)nc3ccccc23)c1	none (no result: Mcl1 Bid PPI, Mcl-1 Bim block, Mcl1 Noxa PPI)
COc1ccc(C2C=C(c3cccs3)Nc3nc(CCCO)nn32)cc1 (centres undefined)	BCLXL inh 176, GLD-1 RNA inh 144, MCL1 BIM primary active
N=C(N)c1ccc(/C=C/c2ccc(C(=N)N)cc2O)cc1	Mcl1 Noxa PPI 66 (no result: Mcl-1 Bim block)
CCOc1ccc(CCNC(=O)CSc2n[nH]c(N)n2)cc1OCC	none (no result: Mcl1 Bid PPI, Mcl-1 Bim block, Mcl1 Noxa PPI)
O=C(COC(=O)C12CC3CC(CC(C3)C1)C2)NNC(=O)c1ccccc1	none (no result: Mcl1 Bid PPI, BCLXL inh, Mcl-1 Bim block, Mcl1 Noxa PPI, MCL1 BIM primary)
CC1C(=O)CCN(C(C)C)C1C (centres undefined)	Mcl1 Bid PPI 89.8
O=c1oc2ccccc2cc1-c1nc(-c2cccs2)cs1	GLD-1 RNA inh 139
COC(=O)C(Cc1ccccc1)NC(=O)c1ccc(C)cc1 (centres undefined)	none
Oc1cc2ccccc2cc1-c1n[nH]c(=S)o1	Mcl1 Bid PPI 57
CCOC(=O)CC1=CSC2=NS(=O)(=O)CCN12	Mcl1 Noxa PPI 74
COc1cc(CC2COC(c3ccc(O)c(OC)c3)C2COC(C)=O)ccc1O (centres undefined)	Mcl1 Noxa PPI 70 (no result: Mcl-1 Bim block)
[O-]c1c[n+](-c2ccc(-[n+]3cc([O-])on3)cc2)no1	Mcl1 Noxa PPI 57
Cc1ccc(S(=O)(=O)Nc2cccc(C(=O)N3CCCC3)c2)cc1F	none (no result: Mcl1 Bid PPI, Mcl-1 Bim block, Mcl1 Noxa PPI)
O=C(O)c1cccc(-n2cccc2/C=C2/NC(=O)N(c3ccc(Cl)cc3)C2=O)c1	Mcl1 Bid PPI 98, Mcl1 Noxa PPI 113 (no result: BCLXL inh, GLD-1 RNA inh, MCL1 BIM primary)
COc1cc(C2CC(=O)c3cnc(NC(=O)c4ccco4)nc3C2)cc(OC)c1OC (centres undefined)	none (no result: Mcl1 Bid PPI, Mcl-1 Bim block, Mcl1 Noxa PPI)
CCOC(=O)N1CC=C2C(C#N)=C(N)C(C#N)(C#N)[C@H](c3ccsc3)[C@H]2C1	BCLXL inh 40.9
Cc1ccc(Nc2nc(N)c([N+](=O)[O-])c(N3CCOCC3)n2)cc1C	none
COc1cc(Cl)c(C)cc1NC(=O)CCCn1c(=O)oc2ccccc21	Mcl1 Bid PPI 95.3
CCC(=O)Nc1ccc2c(c1)nc1n2CCN(C2CCCCC2)C1	none
COc1ccc(NS(=O)(=O)N2CCOCC2)cc1	none (no result: Mcl1 Bid PPI, Mcl-1 Bim block, Mcl1 Noxa PPI)
NC(=O)c1ccc(/C=N/O)nc1	none
Cc1ccc(CNC(=O)COc2ccc(C)nc2[N+](=O)[O-])cc1	none
CSc1nc2c(c(=O)[nH]1)C(c1cccs1)C1=C(CCCC1=O)N2 (centres undefined)	none
Cc1c(O)cc2c(c1O)C(=O)CC(c1ccc(O)cc1)O2 (centres undefined)	Mcl1 Bid PPI 65, Mcl1 Noxa PPI 86
CC(C)N1CCc2c(sc(NC(=O)c3cc4cc([N+](=O)[O-])ccc4s3)c2C(N)=O)C1	Mcl1 Noxa PPI 76.3 (no result: BCLXL inh, GLD-1 RNA inh, MCL1 BIM primary)
CC(C(=O)O)n1nc2ccccc2n1 (centres undefined)	Mcl1 Bid PPI 71
O=C(C1=C[C@@H](c2ccc3c(c2)OCO3)C[C@@H](OCCCCO)O1)N1CCN(Cc2ccc3c(c2)OCO3)CC1	none
COc1ccc(-c2nn(C)c(=O)c3ccccc23)cc1CNC(=O)NC1CCCCC1	Mcl1 Bid PPI 62
CC(=O)N=Cc1c(C)c(C#N)c(=O)n(C)c1O	none
Nc1nonc1-n1nnc(C(=O)N/N=C/c2ccc(OCc3ccccc3)cc2)c1CNc1ccccc1	none (no result: Mcl1 Bid PPI, Mcl-1 Bim block, Mcl1 Noxa PPI)
CCn1c(C)c(CS(=O)(=O)c2ccccc2)[nH]c1=O	none
CC(=O)Nc1cccc(NC(=O)c2c(-c3c(Cl)cccc3Cl)noc2C)c1	Mcl1 Noxa PPI 67.2
Cc1onc(-c2c(Cl)cccc2Cl)c1C(N)=S	Mcl1 Bid PPI 50.9
CN(CCO)c1nc(N)c(C#N)c(CC#N)c1C#N	none (no result: Mcl-1 Bim block)
CCCCn1c(NC(=O)c2ccccc2)c(C#N)c2nc3ccccc3nc21	Mcl1 Bid PPI 85, Mcl1 Noxa PPI 67 (no result: BCLXL inh, GLD-1 RNA inh, MCL1 BIM primary)
O=C(CN1C(=O)CSc2ncccc21)Nc1cccc(Cl)c1	none (no result: Mcl1 Bid PPI, Mcl-1 Bim block, Mcl1 Noxa PPI)
O=C(CCN1C(=O)/C(=C/c2ccc3c(c2)OCO3)SC1=S)NNC(=O)c1cccnc1	Mcl1 Bid PPI 53
O=C(Nc1ccc2c(c1)nc1n2CCSC1)c1ccco1	Mcl1 Noxa PPI 60
CC(=O)NC(=O)Nc1sc(=S)n(C)c1C	Mcl-1 Bim block 41
COc1ccccc1/C=C/C(=O)OCC(=O)Nc1ccc(Cl)cn1	none (no result: Mcl-1 Bim block)
CCC1Cc2c(nc(N)c3c(N)nc(N4CCOCC4)c(C#N)c23)O1 (centres undefined)	none
CC(C)C(=O)NC(c1cccs1)c1cc([N+](=O)[O-])c2cccnc2c1O (centres undefined)	Mcl1 Bid PPI 55, Mcl1 Noxa PPI 63
COc1cc2[nH]c(=S)n(C3CC3)c(=O)c2cc1OC	none
COc1cc(NC(=O)c2ccccc2)c(OC)cc1NC(C)=O	none

Screening data: PubChem, several laboratories
